{
  "source": "PubChem BioAssay AID1851",
  "about": "(National Center for Advancing Translational Sciences (NCATS), 2009)",
  "note": "Several values for one entry are separate records, joined by “and”; a condition that tells them apart may be missing. Equal entries are not always repeated. The whole screen tested about 16,000 compounds, of which about 2,600 (16%) were called active. Another 20% or so got no clear call; they are omitted. Calls come from the whole dose curve; as a rule, active = well fitted curve in the direction sought with a large enough effect; inconclusive = small, poorly fitted or top-dose-only effect, or effect the other way; inactive = no such curve, though single readings can be large or run the other way. The list is a sample of the results. % is set by controls: 0 for no effect and ±100 for the full control effect.",
  "data": [
    {"molecular_target": "Cytochrome P450 2D6 (Homo sapiens) (UniProt P10635)", "sequence (P10635 whole entry, looked up)": "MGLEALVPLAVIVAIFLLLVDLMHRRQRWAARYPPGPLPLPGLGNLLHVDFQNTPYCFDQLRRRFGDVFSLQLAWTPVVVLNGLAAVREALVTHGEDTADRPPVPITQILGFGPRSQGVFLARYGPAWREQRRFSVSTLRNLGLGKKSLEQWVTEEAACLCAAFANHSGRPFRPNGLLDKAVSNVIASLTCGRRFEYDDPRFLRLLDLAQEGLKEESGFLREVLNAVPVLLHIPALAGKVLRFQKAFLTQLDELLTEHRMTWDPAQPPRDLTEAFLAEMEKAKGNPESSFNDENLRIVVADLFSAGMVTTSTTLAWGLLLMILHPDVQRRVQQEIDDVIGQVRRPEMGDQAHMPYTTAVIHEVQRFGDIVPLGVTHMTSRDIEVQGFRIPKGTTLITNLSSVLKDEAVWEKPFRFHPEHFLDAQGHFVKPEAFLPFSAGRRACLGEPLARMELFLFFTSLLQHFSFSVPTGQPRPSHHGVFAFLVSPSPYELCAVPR", "test": "Cytochrome panel assay with activity outcomes", "conditions": "recombinant CYP, pro-luciferin dealkylation, luminescence, p450-cyp2d6; series mostly up to 57.1 µM", "values": [
      {"smiles": "COC(=O)[C@@]1(Cc2ccc(OC)cc2)[C@H]2c3cc(C(=O)N4CCCC4)n(CCCNc4ncc(C(F)(F)F)cc4Cl)c3C[C@H]2CN1C(=O)c1ccccc1", "AC50": "inactive"},
      {"smiles": "O=C(NCCCCc1ccccc1)C1CC(c2ccccc2[N+](=O)[O-])=NO1", "note": "(stereo unspecified)", "AC50": "0.1 µM (active)"},
      {"smiles": "S=C(Nc1ccccc1)N1CCCCC1", "AC50": "inactive"},
      {"smiles": "CN(C)CCNCCN", "activity, negative = inhibition": "8.7% [at 11.4 µM] (inactive)"},
      {"smiles": "CC(=O)N/N=C/c1cc([N+](=O)[O-])ccc1OCCOc1ccccc1", "AC50": "0.0562 µM (active)"},
      {"smiles": "COc1ncc2nc(-c3cn(C)c4ccccc34)c(=O)n(Cc3ccc(F)cc3)c2n1", "AC50": "inactive"},
      {"smiles": "C[C@@]12CCC(=O)C=C1CC[C@@H]1[C@@H]2[C@H](O)C[C@]2(C)[C@@H]1CC[C@]2(O)C(=O)CO", "AC50": "inactive"},
      {"smiles": "N/C(=N\\O)C1COc2ccccc2O1", "note": "(stereo unspecified)", "AC50": "inactive"},
      {"smiles": "CCc1ccc(NC(=O)C2CCN(S(=O)(=O)c3c(C)[nH]c(=O)[nH]c3=O)CC2)cc1", "AC50": "inactive"},
      {"smiles": "O=c1c(-c2cccs2)nc2cnc(Oc3cccc(Cl)c3)nc2n1C[C@H]1CCCO1", "AC50": "inactive"},
      {"smiles": "Cc1cc(N2CCN(C)CC2)nc2ccc(NC(=O)CCC(=O)NCc3ccco3)cc12", "AC50": "inactive"},
      {"smiles": "CNC(=O)NC(=S)NC(=O)c1ccc(OC)cc1", "AC50": "inactive"},
      {"smiles": "COc1ccc(O[C@H]2C=C[C@@H](c3ccccc3)O[C@H]2CO/N=C(/C)CCC(=O)OC[C@@H]2O[C@H](C#Cc3ccccc3)C=C[C@@H]2Oc2ccc(C)cc2)cc1", "activity, negative = inhibition": "11.9% [at 11.4 µM] (inactive)"},
      {"smiles": "Cc1cccc(-c2c3c(=O)n(C)c(=O)n(C)c3cn2C2CCCCC2)c1", "AC50": "inactive"},
      {"smiles": "COc1ccc(-n2c(=O)c(C)nc3cnc(Nc4ccccc4)nc32)cc1", "AC50": "inactive"},
      {"smiles": "CCC(C(=O)N1CCOCC1)n1c(C(=O)OC)cc2occc21", "note": "(stereo unspecified)", "AC50": "inactive"},
      {"smiles": "Cc1ccc(S(=O)(=O)N[C@H]2COC(=O)[C@@H](Cc3ccccc3)NC(=O)[C@@H](C)COC(=O)C/C=C\\[C@@H]2C)cc1", "activity, negative = inhibition": "-0.453% [at 11.4 µM] (inactive) and -0.419% [at 11.4 µM] (inactive)"},
      {"smiles": "O=C(CSc1ccccc1C(=O)O)NCc1ccco1", "AC50": "inactive"},
      {"smiles": "NC(=O)c1ccc(N2CCCCC2)c(N2C(=O)C3CC=CCC3C2=O)c1", "note": "(stereo unspecified)", "AC50": "inactive"},
      {"smiles": "O=C(O)C1(Nc2ccc(Cl)cc2)CCCC1", "activity, negative = inhibition": "7.94% [at 11.4 µM] (inactive)"},
      {"smiles": "Nc1nc(C(=O)O)c(N=Nc2ccccc2)c(=O)[nH]1", "activity, negative = inhibition": "-12.3% [at 11.4 µM] (inactive)"},
      {"smiles": "CN(C)CCNc1ncnc2c1sc1nc(N3CCOCC3)c3c(c12)CC(C)(C)SC3", "AC50": "inactive"},
      {"smiles": "CCn1ncc(/C=C/C(=O)NCc2cn(C)nc2C)c1C", "AC50": "inactive"},
      {"smiles": "Oc1cc2c(c(Cl)c1O)CCNC[C@H]2c1ccccc1", "AC50": "10 µM (active)"},
      {"smiles": "O=C(CN(Cc1ccco1)C(=O)c1ccccc1)Nc1ccc(Cl)c(Cl)c1", "AC50": "25.1 µM (active)"},
      {"smiles": "O=C(NC(NC(=S)Nc1cc(Cl)ccc1Cl)C(Cl)(Cl)Cl)c1ccco1", "note": "(stereo unspecified)", "AC50": "11.2 µM (active)"},
      {"smiles": "COc1ccccc1NC(=O)CN1CCN(c2ccccc2F)CC1", "AC50": "inactive"},
      {"smiles": "Cc1ccccc1-c1nc(-n2ccnc2)c2ccccc2n1", "AC50": "15.8 µM (active)"},
      {"smiles": "Oc1ccccc1-c1nnc(-c2ccc(C(F)(F)F)cc2)o1", "AC50": "inactive"},
      {"smiles": "COc1ccccc1CNc1ncncc1-c1ccc2c(c1)OCO2", "AC50": "2.51 µM (active)"},
      {"smiles": "CCN(CC)c1ccc(N2C(=O)/C(=C/c3cccnc3)SC2=S)cc1", "AC50": "inactive"},
      {"smiles": "O=S(=O)(c1cccc2nsnc12)N1CCCC1", "AC50": "inactive"},
      {"smiles": "C[N+](C)(C)CCCSc1nc2ccccc2[nH]1", "activity, negative = inhibition": "11.4% [at 11.4 µM] (inactive)"},
      {"smiles": "Cc1c(NC(=S)/C=C2\\N(C)c3ccccc3C2(C)C)c(=O)n(-c2ccccc2)n1C", "AC50": "inactive"},
      {"smiles": "CS(=O)(=O)N1CCC2(CC1)CN(c1ccc(-c3ccccc3)cc1)C2", "AC50": "inactive"},
      {"smiles": "Cn1c(CNS(=O)(=O)c2ccc(F)cc2)n[nH]c1=S", "AC50": "inactive"},
      {"smiles": "COc1ccccc1-c1nccc(NCc2ccccc2)n1", "AC50": "3.98 µM (active)"},
      {"smiles": "CC(=O)OC[C@@H]1O[C@@H](O/N=C2/C[C@@H](O)[C@@H](O)[C@@H]3[C@@H]4C(=O)N(C(C)(C)C)C(=O)[C@H]4CC[C@@H]23)[C@H](OC(C)=O)[C@H](OC(C)=O)[C@@H]1OC(C)=O", "activity, negative = inhibition": "-13.3% [at 11.4 µM] (inactive)"},
      {"smiles": "CC(C)c1nc2ccccn2c1NC1CCCCC1", "AC50": "3.16 µM (active)"},
      {"smiles": "N#Cc1c(-c2ccc(Cl)cc2)nc2n(c1=O)CCCS2", "AC50": "inactive"},
      {"smiles": "COc1cccc2c1C(=O)c1c(O)c3c(c(O)c1C2=O)C[C@](O)(C(=O)CO)C[C@H]3O[C@@H]1C[C@H](N)[C@H](O)[C@H](C)O1", "activity, negative = inhibition": "-14.4% [at 25.6 µM] (inactive)"},
      {"smiles": "CCNCCCNCCCNCCCNCC", "AC50": "inactive"},
      {"smiles": "CCCCN(C)Cc1c(C)[nH]c2ccc(Cl)cc2c1=O", "AC50": "3.16 µM (active)"},
      {"smiles": "Cc1cccc(Sc2c([N+](=O)[O-])ncn2C)n1", "AC50": "inactive"},
      {"smiles": "COc1ccc(CNc2ncnc3ccc(-c4c(C)noc4C)cc23)c(OC)c1", "AC50": "15.8 µM (active)"},
      {"smiles": "Fc1ccc(C2=Nn3c(Cc4ccccc4F)nnc3SC2)cc1", "AC50": "inactive"},
      {"smiles": "O=C(NCCc1c[nH]c2ccccc12)[C@H]1C[C@@H]1[C@H](NP(=O)(c1ccccc1)c1ccccc1)c1ccccc1", "AC50": "inactive"},
      {"smiles": "CC1=CC(=O)c2ccccc2C1=O", "AC50": "7.94 µM (active)"},
      {"smiles": "NC(=O)c1csc(-c2ccc(CO)o2)n1", "activity, negative = inhibition": "0.271% [at 11.4 µM] (inactive)"},
      {"smiles": "C=CC[C@@H](C(=O)O)c1ccccc1", "activity, negative = inhibition": "1.94% [at 11.4 µM] (inactive)"},
      {"smiles": "O=c1c(-c2ccccc2)nc2cnc(N3CCOCC3)nc2n1CCc1ccccc1", "AC50": "inactive"},
      {"smiles": "COC(=O)c1ccc(C(=O)OC)c(NC(=S)N2CCN(c3ccccc3)CC2)c1", "AC50": "inactive"},
      {"smiles": "O=C(O)c1c(Br)c(Br)c(Br)c(Br)c1C1c2ccc(O)cc2Oc2cc(O)ccc21", "activity, negative = inhibition": "-6.23% [at 11.4 µM] (inactive)"},
      {"smiles": "Cc1c(NC(=O)CCCOc2ccccc2)cccc1[N+](=O)[O-]", "AC50": "1.58 µM (active)"},
      {"smiles": "COc1ccc(-n2c(=O)c(-c3ccc(Cl)cc3)nc3cnc(N4CCOCC4)nc32)cc1", "AC50": "inactive"},
      {"smiles": "CO[C@@H]1/C=C\\O[C@]2(C)Oc3c(C)c(O)c4c(O)c(cc(O)c4c3C2=O)NC(=O)/C(C)=C\\C=C/[C@H](C)[C@@H](O)[C@H](C)[C@H](O)[C@H](C)[C@H](OC(C)=O)[C@@H]1C", "activity, negative = inhibition": "11.7% [at 11.4 µM] (inactive)"}
    ]}
  ]
}
